# This excerpt belongs to a sample that is enriched for the strongest signals.
# B1: PX9961KLbvu-535-38-535 (Bacteroides vulgatus) (protein)
# chain: DKAYTDAESYTKGLHKIYSVWALSGQDGSSSSDISGLDAGNTALLRCWWTLQEQPTDEMKNAWNDAWCTEVNYMTWTTNKVEPIEGVYQRCMYIVALVNEFLKNIPNAPESIDKESYIAQARFNRAFAYYVLMDMFALPPFITEKNYSIEPAPLSREDLFNWIEAELNEIKPNLPSPRSEYGVADQAVASALLARMYLNAEIYTGKARYTECINACNEVIKAGYQLADNYADLFKADNGENPDTKKEIIYPIIFDGDKTQSWGMAAIIIGARGAEDKDVLLAHSGVDQGWAGFRATSNLVHLFDFQNDEEPKASEIQDKRGIFYDKGRSIDITSSVSGTFETEGWSVFKFSNLNSNGQPGKNTLWVDTDFPMFRLGDIYLMYAEAVARGGEGSKASAVEYINALRKRAYGDDKHNISENWLEENNFRNLLDERGRELYWEGIRRTDLVRFDLLTSGSYTWDFKGGINTGVGVNKRYNVYPIPVTDLTVNGNLQQNEGY
# Key:
# Test in all cases: glycan array binding signal (z-score within array); higher = stronger binding
# Conditions in all cases: glycan notation: IUPAC condensed, linker removed
# GalNAc(b1-3)GalNAc = biological target: GalNAc(b1-3)GalNAc
# Method in brief: (§1)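 The binding signal is a Z-score computed within each array and averaged over linkers. Arrays of the same protein sequence at different concentrations or buffers were also averaged together. Data originate from 3228 arrays in the Consortium for Functional Glycomics database, kept only where the protein sequence was available.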
# [1] = biological target: GalNAc(b1-4)GlcNAc(b1-3)GalNAc(b1-4)GlcNAc
# Method in brief: as §1
# Glc(b1-4)Glc = biological target: Glc(b1-4)Glc
# Method in brief: as §1
# GlcA(b1-3)Gal = biological target: GlcA(b1-3)Gal
# Method in brief: as §1
# [2] = biological target: GlcA3S(b1-3)Gal(b1-4)GlcNAc(b1-3)Gal(b1-4)Glc
# Method in brief: as §1
# [3] = biological target: GlcNAc(a1-4)Gal(b1-4)GlcNAc(b1-3)Gal(b1-4)[Fuc(a1-3)]GlcNAc(b1-3)Gal(b1-4)[Fuc(a1-3)]GlcNAc
# Method in brief: as §1
# [4] = biological target: GlcNAc(b1-2)Gal(b1-3)GalNAc
# Method in brief: as §1
# [5] = biological target: GlcNAc(b1-2)Man(a1-3)[GlcNAc(b1-2)Man(a1-6)]Man(b1-4)GlcNAc(b1-4)GlcNAc
# Method in brief: as §1
# [6] = biological target: GlcNAc(b1-2)[GlcNAc(b1-4)]Man(a1-3)[GlcNAc(b1-4)][GlcNAc(b1-2)Man(a1-6)]Man(b1-4)GlcNAc(b1-4)GlcNAc
# Method in brief: as §1
# [7] = biological target: GlcNAc(b1-2)[GlcNAc(b1-6)]Man(a1-6)[GlcNAc(b1-2)Man(a1-3)]Man(b1-4)GlcNAc(b1-4)[Fuc(a1-6)]GlcNAc
# Method in brief: as §1
# [8] = biological target: GlcNAc(b1-3)Gal(b1-4)GlcNAc(b1-3)Gal(b1-4)GlcNAc(b1-2)Man(a1-3)[GlcNAc(b1-3)Gal(b1-4)GlcNAc(b1-3)Gal(b1-4)GlcNAc(b1-2)Man(a1-6)]Man(b1-4)GlcNAc(b1-4)[Fuc(a1-6)]GlcNAc
# Method in brief: as §1
# [9] = biological target: GlcNAc(b1-3)Gal(b1-4)GlcNAc(b1-3)Gal(b1-4)GlcNAc(b1-3)Gal(b1-4)GlcNAc(b1-3)Gal(b1-4)GlcNAc(b1-2)[GlcNAc(b1-3)Gal(b1-4)GlcNAc(b1-3)Gal(b1-4)GlcNAc(b1-3)Gal(b1-4)GlcNAc(b1-3)Gal(b1-4)GlcNAc(b1-6)]Man(a1-6)[GlcNAc(b1-3)Gal(b1-4)GlcNAc(b1-3)Gal(b1-4)GlcNAc(b1-3)Gal(b1-4)GlcNAc(b1-3)Gal(b1-4)GlcNAc(b1-2)Man(a1-3)]Man(b1-4)GlcNAc(b1-4)[Fuc(a1-6)]GlcNAc
# Method in brief: as §1
# [10] = biological target: GlcNAc(b1-3)[GlcNAc(b1-4)][GlcNAc(b1-6)]GlcNAc
# Method in brief: as §1
# [11] = biological target: GlcNAc(b1-4)GlcNAc(b1-4)GlcNAc(b1-4)GlcNAc(b1-4)GlcNAc
# Method in brief: as §1
# Man(a1-3)[Man(a1-6)]Man = biological target: Man(a1-3)[Man(a1-6)]Man
# Method in brief: as §1
# [12] = biological target: Man(a1-3)[Man(a1-6)]Man(a1-6)[Man(a1-2)Man(a1-3)]Man(b1-4)GlcNAc(b1-4)GlcNAc
# Method in brief: as §1
# [13] = biological target: Neu5Ac(a2-3)Gal(b1-3)[Fuc(a1-4)]GlcNAc
# Method in brief: as §1
# [14] = biological target: Neu5Ac(a2-3)Gal(b1-3)]Neu5Ac(a2-3)Gal(b1-4)]GlcNAc
# Method in brief: as §1
# [15] = biological target: Neu5Ac(a2-3)Gal(b1-4)GlcNAc(b1-2)Man(a1-3)[GlcNAc(b1-4)][Neu5Ac(a2-3)Gal(b1-4)GlcNAc(b1-2)Man(a1-6)]Man(b1-4)GlcNAc(b1-4)GlcNAc
# Method in brief: as §1
# [16] = biological target: Neu5Ac(a2-3)Gal(b1-4)GlcNAc(b1-2)Man(a1-3)[Neu5Ac(a2-3)Gal(b1-4)GlcNAc(b1-2)Man(a1-6)]Man(b1-4)GlcNAc(b1-4)[Fuc(a1-6)]GlcNAc
# Method in brief: as §1
# [17] = biological target: Neu5Ac(a2-3)Gal(b1-4)GlcNAc(b1-3)Gal(b1-4)GlcNAc(b1-3)Gal(b1-4)GlcNAc
# Method in brief: as §1
# [18] = biological target: Neu5Ac(a2-3)Gal(b1-4)[Fuc(a1-3)]GlcNAc(b1-3)GalNAc
# Method in brief: as §1
# [19] = biological target: Neu5Ac(a2-8)Neu5Gc(a2-3)Gal(b1-4)GlcNAc
# Method in brief: as §1
binder,measurement,setting,value
B1,glycan array binding signal (z-score),GalNAc(b1-3)GalNAc,-0.606
same,glycan array binding signal (z-score),[1],-0.094
same,glycan array binding signal (z-score),Glc(b1-4)Glc,-0.497
same,glycan array binding signal (z-score),GlcA(b1-3)Gal,-0.742
same,glycan array binding signal (z-score),[2],-0.814
same,glycan array binding signal (z-score),[3],0.673
same,glycan array binding signal (z-score),[4],0.183
same,glycan array binding signal (z-score),[5],-0.632
same,glycan array binding signal (z-score),[6],1.4
same,glycan array binding signal (z-score),[7],0.105
same,glycan array binding signal (z-score),[8],1.82
same,glycan array binding signal (z-score),[9],1.39
same,glycan array binding signal (z-score),[10],-0.666
same,glycan array binding signal (z-score),[11],-0.429
same,glycan array binding signal (z-score),Man(a1-3)[Man(a1-6)]Man,-0.077
same,glycan array binding signal (z-score),[12],0.357
same,glycan array binding signal (z-score),[13],1.01
same,glycan array binding signal (z-score),[14],-0.578
same,glycan array binding signal (z-score),[15],-0.451
same,glycan array binding signal (z-score),[16],0.475
same,glycan array binding signal (z-score),[17],-0.106
same,glycan array binding signal (z-score),[18],0.19
same,glycan array binding signal (z-score),[19],19.4

# From the supplement of paper PMC8728848
